Results filed as inconclusive are left out. Activity calls are given as the source filed them. Unless noted, calls come from the whole dose curve; as a rule, active = well fitted curve in either direction with a large enough effect (not every such curve was filed as active); inconclusive = small, poorly fitted or top-dose-only effect, or another doubt; inactive = flat fitted curve, though single readings scatter.
What was measured:
[1] = test system: HIV-1 nucleocapsid protein NCp7 (binding to TG oligonucleotide); test: HIV Nucleocapsid (AID 346; call rule not given here;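 note: potency is the fitted concentration of half-maximal effect; potency is for inhibitors that block NC binding and lower polarization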); conditions: HIV-1 NC / fluorescein-TGTGTGTG probe, fluorescence polarization
Procedure, shortened: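 HIV-1 NC (100 nM) binding to fluorescein-labelled ssDNA TG4xF (10 nM) in Hepes pH 7.5, 250mM NaCl, 1uM ZnCl2, TCEP and 2-mercaptoethanol; compounds pin-transferred, 1 hr room temperature, fluorescence polarization read on CCD imager.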

[2] = biological target: Lysosomal acid glucosylceramidase (Homo sapiens) (UniProt P04062); test: Glucocerebrosidase-p2 (AID 348; in the data active = potency below about 10 µM; note: potency is the fitted concentration of half-maximal effect); conditions: purified GBA, blue fluorogenic substrate, 40 min
Procedure, shortened: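 Normal human glucocerebrosidase (0.2 nM) with blue fluorogenic substrate (80 uM final) in citrate/phosphate pH 5.9 with 10mM sodium taurocholate, 0.01% tween-20; 40 min RT, NaOH/glycine stop; fluorescence Ex 365/Em 440; AC50 from a titration from 0.6 nM upwards.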

[3] = AP1 Signaling Pathway (AID 357); conditions: ME-180 AP-1-bla reporter, EGF-induced, beta-lactamase ratio, 5 h; series mostly up to 17.2 µM;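 note: ME-180 reporter cells stimulated with EGF at its EC50 level; % is set by controls: 0 for no effect and ±100 for the full control effect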
Procedure, shortened: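 Modulation of EGF-driven AP-1 transcription was assessed with a beta-lactamase reporter in ME-180 cells. Compound and EC50 EGF were co-incubated 5 hours at 37 °C before 2.5-hour CCF4 loading at room temperature and dual-emission reading.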

[4] = biological target: Cytochrome P450 1A2 (Homo sapiens) (UniProt P05177); test: p450-cyp1a2 (AID 410; calls by dose curve; note: potency is the fitted concentration of half-maximal effect;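 for activity change, negative = inhibition: -100% = full effect of reference inhibitor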); conditions: recombinant CYP1A2, luciferin-ME demethylation, luminescence; series mostly up to 25.6 µM
Procedure, shortened: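 Luminescent demethylation readout: Luciferin-ME (100uM, equal to Km) turned over by 20nM CYP1A2 for 60 min at room temperature after NADPH regeneration addition, following 10 min compound preincubation. Normalization used 57 uM furafylline as full inhibition.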

[5] = NFAT Signaling Pathway (AID 444); conditions: Jurkat NFAT-bla M1, carbachol, beta-lactamase ratio, 5 h; at 7.69 µM (top of the series);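 note: carbachol stimulus at about its EC50 of 1 µM final; % is set by controls: 0 for no effect and ±100 for the full control effect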
Procedure, shortened: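 Jurkat cells carrying an NFAT-driven β-lactamase reporter and co-transfected muscarinic M1 receptor were treated with compound plus carbachol (1 uM final, an EC50 level) for 5 h at 37 °C. CCF4 loading followed for 1 h at RT; 460/530 nm ratio gave %activity.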

[6] = biological target: Glucocorticoid receptor (Homo sapiens) (UniProt P04150); test: GR-EFC Redistribution (AID 451; calls by dose curve; note: potency is the fitted concentration of half-maximal effect); conditions: CHO-K1 GR-EFC translocation, beta-gal luminescence, 2 h
Procedure, shortened: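 CHO-K1 cells stably expressing nuclear-localized β-gal enzyme acceptor and GR fused C-terminally to the enzyme donor fragment; ligand-driven nuclear translocation restores β-gal by complementation. Compounds titrated up to 46 uM final, 2 h at 37 °C; luminescence read.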

[7] = biological target: Mitogen-activated protein kinase 10 (Mus musculus) (UniProt Q61831); test: JNK3 AlphaScreen Assay (AID 530); conditions: JNK3 lysate, c-Jun phosphorylation; series mostly up to 57.1 µM;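 note: kinase came from lysate of stimulated human HepG2 cells; signal reports phosphorylation of biotinylated GST-cJun 1-79 at Ser73 with 10 µM ATP; % is set by controls: 0 for no effect and ±100 for the full control effect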
Procedure, shortened: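 Phosphorylation of biotinylated GST-cJun(1-79) at Ser73 is measured by AlphaScreen proximity luminescence. Enzyme is JNK3 in HepG2 lysates activated with interleukin-1beta and tumor necrosis factor alpha; ATP is 10 uM final.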

[8] = biological target: 3',5'-cyclic-AMP phosphodiesterase 4B (Homo sapiens) (UniProt Q07343); test: qHTS Assay for Inhibitors of PDE-IV (AID 607; active = well fitted activation curve with a large enough effect in the main read-out, with a control signal flat, not every such curve was filed as active; note: % of control where 0% means no effect); conditions: HEK293 ACTOne CNG channel cells, membrane potential fluorescence; series mostly up to 22.9 µM
Procedure, shortened: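 Cell-based read-out of cAMP via a modified cyclic nucleotide-gated channel and membrane potential dye (535/590 nm) in HEK293 cells expressing PDE4 endogenously. Compounds tested up to 22.9 uM final; 100 uM RO 20-1724 reference.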

[9] = biological target: Cytochrome P450 2D6 (Homo sapiens) (UniProt P10635); test: qHTS Assay for Inhibitors and Substrates of Cytochrome P450 2D6 (AID 891; active = well fitted curve in the direction sought with a large enough effect; an effect the other way counts as inactive or inconclusive; note: potency is the fitted concentration of half-maximal effect; nearly all actives have a fitted effect of over 60% in size); conditions: recombinant CYP2D6, luciferin-ME EGE luminescence; series mostly up to 57.1 µM
Procedure, shortened: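 Luminescent read-out of luciferin formed by 5 nM human CYP2D6 demethylating 30 uM Luciferin-ME EGE (Km level) over 60 min at room temperature after NADPH regeneration addition. Data normalized to full inhibition by 1.43 uM quinidine.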

[10] = qHTS Assay for Lipid Storage Modulators (AID 1519; calls by dose curve); conditions: Drosophila S3 cells, BODIPY lipid droplet/cell ratio, laser cytometry, cells loaded with oleic acid; for activity change, negative = inhibition: at 57.5 µM (top of the series)
Procedure, shortened: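 Cells seeded at 5,000 per well were treated with compounds over a concentration series and loaded with oleic acid (400 uM, as added). Lipid droplet fluorescence (488 nm excitation, 500-530 nm channel) was read by laser-scanning cytometry and normalized to 20 uM Triacsin C.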

[11] = Primary qHTS for small molecule stabilizers of the endoplasmic reticulum resident proteome: Secreted ER Calcium Modulated Protein (SERCaMP) assay (AID 1508630; active = well fitted curve in the direction sought with a large enough effect; an effect the other way counts as inactive or inconclusive; note: % is set by controls: 0 for no effect and ±100 for the full control effect); conditions: SH-SY5Y GLuc-SERCaMP (Gaussia luciferase released on ER calcium loss) secretion, thapsigargin, luminescence; series mostly up to 38.4 µM
Procedure, shortened: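 The SH-SY5Y reporter protocol was run at 3 concentrations up to 38.3 uM (primary) or 11 concentrations (follow-up): 16 h compound, 100 nM thapsigargin for 4 h, then extracellular luciferase luminescence.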

[12] = Stat Signaling Pathway (AID 446); conditions: ME-180 SIE beta-lactamase reporter, IL-6 stimulated, 5 h; series mostly up to 17.2 µM
Procedure, shortened: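 FRET read-out (405 nm excitation, 460/530 nm emission) of a beta-lactamase reporter under a STAT-inducible element in ME-180 cervical carcinoma cells. Cells with compound receive 40 pM IL-6 for 5 h. Values are normalised to AC90 stimulation and AC90 JAK-inhibitor controls.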

[13] = biological target: Cytochrome P450 3A4 (Homo sapiens) (UniProt P08684); test: qHTS Assay for Activators of Cytochrome P450 3A4 (AID 885; active = well fitted curve in the direction sought with a large enough effect; an effect the other way counts as inactive or inconclusive; note: nearly all actives have a fitted effect of over 65% in size); conditions: recombinant CYP3A4, Luciferin-PPXE luminescence, 60 min; series mostly up to 57.1 µM
Procedure, shortened: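 Luminescent readout of luciferin formed from 25 uM Luciferin-PPXE (KM level) by 20 nM CYP3A4 in 200 mM KPO4, with 60 min NADPH-driven reaction at room temperature after 10 min compound exposure. Ketoconazole (57 uM) defined 100% inhibition.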

[14] = qHTS Assay for Identification of Small Molecule Agonists for Hypoxia Response Element Signaling Pathway (AID 914; active = well fitted activation curve with a large enough effect in the signal ratio, with a control signal flat, not every such curve was filed as active; the % refers to the signal ratio; note: % of control where 0% means no effect); conditions: ME-180 (cervical carcinoma) HRE-bla reporter, beta-lactamase ratio, CoCl2, 17 h; activation: stronger effect = higher value
Procedure, shortened: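 A beta-lactamase reporter under hypoxia response element control in ME-180 cells served as the system. Compound titrations plus EC50 CoCl2 ran 17 h at 37 degrees Celsius; AC50 values were fitted from %Activity.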

[15] = biological target: Cytochrome P450 3A4 (Homo sapiens) (UniProt P08684); test: qHTS Assay for Inhibitors and Substrates of Cytochrome P450 3A4 (AID 884; active = well fitted curve in the direction sought with a large enough effect; an effect the other way counts as inactive or inconclusive; note: potency is the fitted concentration of half-maximal effect; nearly all actives have a fitted effect of over 50% in size); conditions: recombinant CYP3A4, Luciferin-PPXE luminescence; series mostly up to 57.1 µM
Procedure, shortened: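 Luminescent readout of luciferin produced by CYP3A4 (20 nM) dealkylation of Luciferin-PPXE, 25 uM (its KM). NADPH-driven reaction ran 60 min at RT after 10 min compound preincubation; data scaled to 57 uM ketoconazole as 100% inhibition.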

[16] = Confirmation and Secondary Assay for Modulators of Hemoglobin Beta Chain Splicing at IVS2 654 locus (AID 910; active = well fitted curve in the direction sought with a large enough effect; an effect the other way counts as inactive or inconclusive;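 note: per-well total GFP intensity by laser scanning cytometry after 2-day treatment; % of control where 0% means no effect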); conditions: HeLa EGFP-654 splicing reporter, GFP fluorescence, 48 h; series mostly up to 46.1 µM
Procedure, shortened: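 HeLa cells stably carrying EGFP interrupted by mutant beta-globin IVS2-654 intron (CMV-driven) were treated with compound for 2 days at 37C; corrected splicing was scored as total peak GFP intensity per well (488 nm excitation, 500-520 nm emission).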

[17] = Confirmation and Secondary Assay for Modulators of Hemoglobin Beta Chain Splicing at IVS2 705 locus (AID 930; active = well fitted curve in the direction sought with a large enough effect; an effect the other way counts as inactive or inconclusive;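 note: HeLa cells stably expressing the EGFP-705 splicing reporter; GFP fluorescence per well restored by corrected splicing of the IVS2-705 intron in EGFP; % of control where 0% means no effect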); conditions: HeLa EGFP-705 splicing reporter, GFP fluorescence, 48 h; series mostly up to 46.1 µM
Procedure, shortened: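 Fluorescence gain (488 nm laser, 500-520 nm PMT) reflects restored correct splicing of a mutant IVS2-705 intron inside EGFP in stably transfected HeLa cells after 2-day compound treatment.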

[18] = biological target: Ubiquitin carboxyl-terminal hydrolase 1 (Homo sapiens) (UniProt O94782); test: Inhibitors of USP1/UAF1: Pilot qHTS (AID 504865; active = well fitted curve in the direction sought with a large enough effect; an effect the other way counts as inactive or inconclusive;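 note: rhodamine fluorescence freed from ubiquitin-rhodamine substrate followed over time; top concentration of the series differs between compounds; % is set by controls: 0 for no effect and ±100 for the full control effect; nearly all actives have a fitted effect of over 35% in size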); conditions: purified USP1/UAF1, Ub-rhodamine cleavage fluorescence; series mostly up to 114 µM
Procedure, shortened: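 USP1/UAF1 complex (1nM) preincubated with compound 15 min at room temperature, then Ub-Rho substrate (150nM final) added. Fluorescence read kinetically at 480/540 nm, 6 reads every 60 seconds. Buffer: 50mM HEPES pH 7.8, 0.5mM EDTA, 0.1 mg/ml BSA, 1mM TCEP, 0.01% Tween-20.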

[19] = biological target: Dual specificity protein kinase CLK4 (Homo sapiens) (UniProt Q9HAZ1); test: qHTS Assay for Inhibitors of CDC-like Kinase 4 (Kinase-Glo Assay) (AID 1770; active = well fitted curve in the direction sought with a large enough effect; an effect the other way counts as inactive or inconclusive; note: % is set by controls: 0 for no effect and ±100 for the full control effect; nearly all actives have a fitted effect of over 65% in size); conditions: recombinant Clk4, Kinase-Glo ATP depletion luminescence; series mostly up to 66.7 µM
Procedure, shortened: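 Recombinant human Clk4 (25 nM) phosphorylated RS repeat peptide (100 uM) with 1 uM ATP in Tris pH 7.5/MgCl2/EGTA/DTT/Triton buffer for 4.5 h at room temperature. Residual ATP was quantified by Kinase-Glo luciferase luminescence.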

[20] = biological target: Dual specificity protein kinase CLK4 (Homo sapiens) (UniProt Q9HAZ1); test: qHTS Assay for Inhibitors of CDC-like Kinase 4 (ADP-Glo Assay) (AID 1771; active = well fitted curve in the direction sought with a large enough effect; an effect the other way counts as inactive or inconclusive; note: % is set by controls: 0 for no effect and ±100 for the full control effect; nearly all actives have a fitted effect of over 70% in size); conditions: recombinant CLK4, ADP-Glo luminescence; series mostly up to 80 µM
Procedure, shortened: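 ADP production was read by ADP-Glo luminescence after residual ATP depletion, following 1 h room-temperature reaction of 25 nM Clk4, 1 uM ATP and 100 uM RS peptide with MgCl2, EGTA, DTT and Triton X-100.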

[21] = biological target: Dual specificity protein kinase CLK4 (Homo sapiens) (UniProt Q9HAZ1); test: qHTS Assay for Inhibitors of CDC-like Kinase 4 (ADP-FP Assay) (AID 1795; active = well fitted curve in the direction sought with a large enough effect; an effect the other way counts as inactive or inconclusive; note: % is set by controls: 0 for no effect and ±100 for the full control effect; nearly all actives have a fitted effect of over 60% in size); conditions: Transcreener ADP fluorescence polarization; series mostly up to 50 µM
Procedure, shortened: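 Recombinant human Clk4 (6.25 nM) phosphorylated RS repeat peptide (100 uM) with 1 uM ATP in Tris pH 7.5/MgCl2/EGTA/DTT/Triton buffer for one hour. ADP was quantified by Transcreener competitive fluorescence polarization against an ADP calibration curve.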

[22] = measured here: cell count channel max response
[23] = measured here: lipid channel max response

Chain of 3',5'-cyclic-AMP phosphodiesterase 4B (Homo sapiens) (Q07343 whole entry, looked up): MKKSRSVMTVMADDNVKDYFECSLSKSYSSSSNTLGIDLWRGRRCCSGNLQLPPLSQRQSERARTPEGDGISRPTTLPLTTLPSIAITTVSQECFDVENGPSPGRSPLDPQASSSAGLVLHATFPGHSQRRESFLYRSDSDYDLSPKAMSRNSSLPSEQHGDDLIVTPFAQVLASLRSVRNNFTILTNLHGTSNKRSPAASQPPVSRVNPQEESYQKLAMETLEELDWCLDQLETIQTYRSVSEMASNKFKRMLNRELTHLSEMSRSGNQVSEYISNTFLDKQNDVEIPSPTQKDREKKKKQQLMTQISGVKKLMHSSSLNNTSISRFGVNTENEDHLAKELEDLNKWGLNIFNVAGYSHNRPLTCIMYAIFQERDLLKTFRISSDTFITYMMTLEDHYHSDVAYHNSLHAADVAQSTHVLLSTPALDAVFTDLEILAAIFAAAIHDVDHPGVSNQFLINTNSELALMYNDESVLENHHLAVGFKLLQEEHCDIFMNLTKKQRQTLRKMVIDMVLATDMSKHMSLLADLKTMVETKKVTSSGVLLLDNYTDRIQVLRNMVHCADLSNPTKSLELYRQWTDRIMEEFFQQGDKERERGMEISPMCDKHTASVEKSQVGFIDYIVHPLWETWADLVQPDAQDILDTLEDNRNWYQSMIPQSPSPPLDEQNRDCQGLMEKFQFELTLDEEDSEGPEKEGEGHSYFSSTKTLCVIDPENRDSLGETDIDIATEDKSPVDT
Chain of Lysosomal acid glucosylceramidase (Homo sapiens) (P04062 whole entry, looked up): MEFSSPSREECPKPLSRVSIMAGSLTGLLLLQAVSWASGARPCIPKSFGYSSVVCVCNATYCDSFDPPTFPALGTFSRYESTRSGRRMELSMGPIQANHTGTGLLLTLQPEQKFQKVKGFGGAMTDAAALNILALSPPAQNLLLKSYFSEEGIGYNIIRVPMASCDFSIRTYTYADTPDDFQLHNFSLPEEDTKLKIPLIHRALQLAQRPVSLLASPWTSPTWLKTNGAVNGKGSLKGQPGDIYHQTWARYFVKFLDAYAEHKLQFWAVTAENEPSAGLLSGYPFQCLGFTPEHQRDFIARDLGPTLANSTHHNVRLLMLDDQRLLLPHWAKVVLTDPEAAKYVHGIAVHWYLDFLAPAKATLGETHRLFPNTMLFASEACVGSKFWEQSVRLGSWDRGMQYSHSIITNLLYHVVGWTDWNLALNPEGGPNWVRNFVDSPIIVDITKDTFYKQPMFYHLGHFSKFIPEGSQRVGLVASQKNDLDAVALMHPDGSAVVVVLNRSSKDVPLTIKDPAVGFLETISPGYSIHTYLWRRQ
Chain of Cytochrome P450 1A2 (Homo sapiens) (P05177 whole entry, looked up): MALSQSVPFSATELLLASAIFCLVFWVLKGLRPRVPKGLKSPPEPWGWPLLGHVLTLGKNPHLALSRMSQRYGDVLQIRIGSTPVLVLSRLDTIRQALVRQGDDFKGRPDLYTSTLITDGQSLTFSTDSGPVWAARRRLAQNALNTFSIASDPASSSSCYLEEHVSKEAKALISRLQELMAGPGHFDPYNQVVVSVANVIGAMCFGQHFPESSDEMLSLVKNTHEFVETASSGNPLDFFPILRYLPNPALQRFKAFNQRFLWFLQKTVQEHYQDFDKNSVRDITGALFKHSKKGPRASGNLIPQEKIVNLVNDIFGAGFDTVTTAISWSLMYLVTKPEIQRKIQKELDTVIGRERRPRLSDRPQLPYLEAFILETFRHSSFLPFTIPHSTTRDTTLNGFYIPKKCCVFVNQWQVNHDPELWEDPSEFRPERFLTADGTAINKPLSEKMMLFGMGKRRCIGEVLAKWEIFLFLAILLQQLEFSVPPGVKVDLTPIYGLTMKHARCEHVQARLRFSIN
Chain of Glucocorticoid receptor (Homo sapiens) (P04150 whole entry, looked up, the tested form may be a part): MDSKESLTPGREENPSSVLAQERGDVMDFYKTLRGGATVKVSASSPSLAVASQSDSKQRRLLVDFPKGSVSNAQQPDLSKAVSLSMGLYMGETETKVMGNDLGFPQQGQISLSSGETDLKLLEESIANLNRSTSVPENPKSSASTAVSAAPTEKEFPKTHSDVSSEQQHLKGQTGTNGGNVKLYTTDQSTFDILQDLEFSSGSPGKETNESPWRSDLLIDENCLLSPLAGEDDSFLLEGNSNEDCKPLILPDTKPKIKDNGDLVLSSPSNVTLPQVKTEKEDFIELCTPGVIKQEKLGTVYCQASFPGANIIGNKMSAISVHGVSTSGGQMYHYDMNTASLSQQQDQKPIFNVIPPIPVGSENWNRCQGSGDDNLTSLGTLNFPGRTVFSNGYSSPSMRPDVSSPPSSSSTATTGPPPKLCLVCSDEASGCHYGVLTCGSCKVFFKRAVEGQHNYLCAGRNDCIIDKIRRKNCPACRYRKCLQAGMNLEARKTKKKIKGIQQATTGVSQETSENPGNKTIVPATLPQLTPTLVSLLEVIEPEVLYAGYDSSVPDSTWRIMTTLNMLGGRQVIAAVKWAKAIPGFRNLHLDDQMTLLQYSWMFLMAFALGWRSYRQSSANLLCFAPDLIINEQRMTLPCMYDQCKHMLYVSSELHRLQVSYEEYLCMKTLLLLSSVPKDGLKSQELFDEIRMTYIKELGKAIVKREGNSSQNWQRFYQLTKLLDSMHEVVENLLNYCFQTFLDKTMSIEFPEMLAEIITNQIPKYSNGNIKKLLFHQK
Chain of Cytochrome P450 3A4 (Homo sapiens) (P08684 whole entry, looked up): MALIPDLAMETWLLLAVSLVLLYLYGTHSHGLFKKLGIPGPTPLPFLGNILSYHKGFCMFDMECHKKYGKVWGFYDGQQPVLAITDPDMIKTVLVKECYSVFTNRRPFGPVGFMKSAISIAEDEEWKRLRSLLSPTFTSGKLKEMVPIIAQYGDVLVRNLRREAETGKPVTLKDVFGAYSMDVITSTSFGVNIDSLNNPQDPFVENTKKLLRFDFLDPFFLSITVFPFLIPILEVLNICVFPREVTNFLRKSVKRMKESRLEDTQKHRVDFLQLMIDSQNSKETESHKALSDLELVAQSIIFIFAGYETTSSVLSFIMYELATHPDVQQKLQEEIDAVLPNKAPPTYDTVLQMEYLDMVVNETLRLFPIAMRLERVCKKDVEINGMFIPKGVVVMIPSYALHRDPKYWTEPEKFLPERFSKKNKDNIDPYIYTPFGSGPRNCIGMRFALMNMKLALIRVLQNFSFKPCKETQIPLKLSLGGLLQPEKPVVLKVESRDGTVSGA
Chain of Dual specificity protein kinase CLK4 (Homo sapiens) (Q9HAZ1 whole entry, looked up): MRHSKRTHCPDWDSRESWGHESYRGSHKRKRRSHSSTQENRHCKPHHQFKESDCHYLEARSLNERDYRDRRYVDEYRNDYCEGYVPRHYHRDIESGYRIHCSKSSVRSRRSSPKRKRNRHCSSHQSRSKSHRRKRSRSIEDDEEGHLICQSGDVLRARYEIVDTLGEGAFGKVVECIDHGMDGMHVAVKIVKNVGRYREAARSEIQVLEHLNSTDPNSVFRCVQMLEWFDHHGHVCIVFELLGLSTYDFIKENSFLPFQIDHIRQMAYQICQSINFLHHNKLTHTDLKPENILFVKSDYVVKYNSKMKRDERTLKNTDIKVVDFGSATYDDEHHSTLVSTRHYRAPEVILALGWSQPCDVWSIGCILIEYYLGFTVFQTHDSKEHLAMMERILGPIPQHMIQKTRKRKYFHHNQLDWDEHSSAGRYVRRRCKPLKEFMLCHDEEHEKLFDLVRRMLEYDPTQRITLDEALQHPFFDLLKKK
Chain of Ubiquitin carboxyl-terminal hydrolase 1 (Homo sapiens) (O94782 whole entry, looked up): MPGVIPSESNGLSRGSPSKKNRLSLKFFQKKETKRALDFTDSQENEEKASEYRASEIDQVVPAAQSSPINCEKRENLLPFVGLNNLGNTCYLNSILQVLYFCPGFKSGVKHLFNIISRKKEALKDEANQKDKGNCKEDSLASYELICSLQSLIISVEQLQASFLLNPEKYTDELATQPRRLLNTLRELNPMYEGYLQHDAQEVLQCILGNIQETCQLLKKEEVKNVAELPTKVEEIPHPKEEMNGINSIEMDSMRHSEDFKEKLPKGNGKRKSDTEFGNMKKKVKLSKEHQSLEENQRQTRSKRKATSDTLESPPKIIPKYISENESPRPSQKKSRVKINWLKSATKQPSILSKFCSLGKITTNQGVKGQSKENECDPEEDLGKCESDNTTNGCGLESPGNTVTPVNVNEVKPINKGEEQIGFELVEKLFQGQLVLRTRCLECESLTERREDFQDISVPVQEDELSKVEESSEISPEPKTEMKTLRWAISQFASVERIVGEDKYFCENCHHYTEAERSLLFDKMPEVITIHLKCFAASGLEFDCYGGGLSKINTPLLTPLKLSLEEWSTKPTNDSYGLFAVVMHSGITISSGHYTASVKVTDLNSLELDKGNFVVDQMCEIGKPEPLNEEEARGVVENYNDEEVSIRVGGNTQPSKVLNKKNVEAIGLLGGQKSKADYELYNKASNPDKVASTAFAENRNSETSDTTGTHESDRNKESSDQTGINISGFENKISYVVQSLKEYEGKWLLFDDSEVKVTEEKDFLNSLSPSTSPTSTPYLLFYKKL
Chain of Cytochrome P450 2D6 (Homo sapiens) (P10635 whole entry, looked up): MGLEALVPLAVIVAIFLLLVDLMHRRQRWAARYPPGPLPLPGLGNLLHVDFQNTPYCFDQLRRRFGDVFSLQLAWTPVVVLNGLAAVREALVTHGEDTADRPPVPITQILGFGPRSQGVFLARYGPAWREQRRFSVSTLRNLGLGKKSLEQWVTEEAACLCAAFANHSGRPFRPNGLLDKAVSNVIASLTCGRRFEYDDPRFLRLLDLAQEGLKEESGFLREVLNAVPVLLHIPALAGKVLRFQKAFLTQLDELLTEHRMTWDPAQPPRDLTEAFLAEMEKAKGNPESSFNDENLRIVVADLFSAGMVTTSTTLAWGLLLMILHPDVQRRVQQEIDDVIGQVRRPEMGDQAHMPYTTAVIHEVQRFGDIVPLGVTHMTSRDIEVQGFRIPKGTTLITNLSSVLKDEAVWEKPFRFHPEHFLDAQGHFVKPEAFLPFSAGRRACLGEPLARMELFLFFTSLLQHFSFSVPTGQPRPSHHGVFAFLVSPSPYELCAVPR

CC(C)CN1CCC2(CC1)CCN(S(C)(=O)=O)CC2
active: Potency [9] 0.794 µM
-17.2%: max response [10, 23]
-15.1%: max response [10, 22]
inactive: Potency [1] > 20 µM | Potency [2] > 11.4 µM | outcome [3] | Potency [4] | activity change, negative = inhibition [5] 6.76% | Potency [6] > 46 µM | outcome [7] | Potency [8] | activity change, negative = inhibition [10] -1.49% | outcome [11]

C[C@@H]1O[C@@H](O[C@H]2CC[C@]3(C=O)C4CC[C@]5(C)[C@@H](C6=CC(=O)OC6)CC[C@]5(O)[C@@H]4CC[C@]3(O)C2)[C@H](O)[C@H](O)[C@H]1O (some centres not stated)
inactive: outcome [11]

N#Cc1ccc(CN2CCCC3(CCN(C(=O)Oc4ccccc4)CC3)C2)cc1
inactive: Potency [1] > 20 µM | outcome [3] | Potency [4] | outcome [12] | Potency [6] > 46 µM | outcome [7] | Potency [8] | Potency [13] | activity change, negative = inhibition [10] 1.3% | outcome [11]
11.6%: max response [10, 22]
16.3%: max response [10, 23]

CC(C)CN1CC2(CCN(C(=O)Oc3ccccc3)CC2)C1
inactive: Potency [1] > 20 µM | Potency [2] > 11.4 µM | outcome [3] | activity change, negative = inhibition [5] -14.8% | Potency [6] > 46 µM | outcome [7] | Potency [8] | activation [14] -12.9% | activity change, negative = inhibition [10] 2.95% | outcome [11]
-4.14%: max response [10, 22]
1.27%: max response [10, 23]

Cc1ccccc1-c1cncnc1NCCc1cnc[nH]1
17.7%: max response [10, 23]
9.82%: max response [10, 22]
inactive: Potency [1] > 20 µM | Potency [2] > 11.4 µM | outcome [3] | activity change, negative = inhibition [5] -8.8% | outcome [12] | Potency [6] > 46 µM | outcome [7] | Potency [8] | Potency [13] | Potency [16] | Potency [17] | activity change, negative = inhibition [10] 6.91% | Potency [18] | outcome [11]
active: Potency [15] 0.631 µM

CN1CCN(c2ncc3ncc(=O)n(C)c3n2)CC1
inactive: Potency [1] > 20 µM | outcome [3] | activity change, negative = inhibition [5] 11.5% | outcome [12] | Potency [6] > 46 µM | outcome [7] | Potency [8] | activity change, negative = inhibition [10] 3.09% | outcome [19] | outcome [20] | outcome [21] | Potency [18] | outcome [11]
1.21%: max response [10, 23]
active: Potency [4] 12.6 µM
-0.0774%: max response [10, 22]

CN1CCC2(CC1)CCN(C(=O)Oc1ccccc1)CC2
7.31%: max response [10, 23]
2.61%: max response [10, 22]
inactive: Potency [1] > 20 µM | outcome [3] | Potency [4] | outcome [12] | Potency [6] > 46 µM | outcome [7] | Potency [8] | activity change, negative = inhibition [10] 2.73% | outcome [11]

From PubChem BioAssay (NCATS)
